Assay results published in PubChem BioAssay (NCI).
The panel holds about 83,000 compounds, 20% with a hit somewhere; the sample as a whole holds those more often.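 How to read the values: 0–100, growth inhibition (40 = 60% inhibited); 0, no net growth; -100 to 0, cell death (-40 = 40% of starting cells died; -100 = all dead).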 Values without a mark were called inactive. Activity calls are given as the source filed them. The calls were made as follows: active = growth percent below 10; inactive = the rest.

Key:
Test in all cases: NCI-60 one-dose screen, 48 h (100 = growth as untreated, 0 = no growth, -100 = all killed)
Settings in all cases: 10 µM unless noted
[1] = tested on: SK-MEL-2 melanoma
[2] = tested on: EKVX NSCLC
[3] = tested on: SN12C renal
[4] = tested on: UO-31 renal
[5] = tested on: TK-10 renal
[6] = tested on: ACHN renal
[7] = tested on: CAKI-1 renal
[8] = tested on: A498 renal
[9] = tested on: CCRF-CEM leukemia
[10] = tested on: MOLT-4 leukemia
[11] = tested on: SR leukemia
[12] = tested on: RPMI-8226 leukemia
[13] = tested on: OVCAR-8 ovarian
[14] = tested on: OVCAR-5 ovarian
[15] = tested on: OVCAR-4 ovarian
[16] = tested on: SK-OV-3 ovarian
[17] = tested on: IGROV1 ovarian
[18] = tested on: OVCAR-3 ovarian
[19] = tested on: HS 578T breast
[20] = tested on: NCI/ADR-RES ovarian

Compound: Cc1cc2c(c(C)n1)CN(C(=O)Nc1nc(-c3cncs3)ccc1N)C2
- growth [1]: 81%
- growth [2]: 97.3%
- growth [3]: 105%
- growth [4]: 92%
- growth [5]: 62.7%
- growth [6]: 106%
- growth [7]: 76.8%
- growth [8]: 96%
- growth [9]: 107%
- growth [10]: 107%
- growth [11]: 95.3%
- growth [12]: 93.7%
- growth [13]: 92.3%
- growth [14]: 103%
- growth [15]: 96.7%
- growth [16]: 89%
- growth [17]: 92.6%
- growth [18]: 103%
- growth [19]: 104%
- growth [20]: 96.5%

Compound: CC1=NC(=S)NC(c2ccccc2)/C1=C1/CC(c2ccccc2O)NN1 (stereo not drawn)
- growth [1]: 108%
- growth [2]: 95.7%
- growth [3]: 97.5%
- growth [4]: 73.1%
- growth [5]: 138%
- growth [6]: 101%
- growth [7]: 84.8%
- growth [8]: 93.8%
- growth [9]: 99.1%
- growth [10]: 99.9%
- growth [11]: 97.8%
- growth [12]: 97.7%
- growth [13]: 96.6%
- growth [14]: 101%
- growth [15]: 101%
- growth [16]: 98.2%
- growth [17]: 93.2%
- growth [18]: 109%
- growth [19]: 108%
- growth [20]: 104%

Compound: CC(=O)OCC(=O)O[C@@H]1C[C@]2(C(C)C)O[C@@]1(C)[C@@H]1CC[C@@H](C)[C@H]1[C@@H]2OC(=O)/C=C/c1ccccc1
- growth [1]: 90.9%
- growth [2]: 68.9%
- growth [3]: 20.3%
- growth [4]: -83.3% (active)
- growth [5]: 81.1%
- growth [6]: -4.65% (active)
- growth [7]: -2.07% (active)
- growth [8]: -92.5% (active)
- growth [9]: 70.7%
- growth [10]: 74.5%
- growth [11]: 78.4%
- growth [12]: 73.7%
- growth [13]: 25%
- growth [14]: 99.8%
- growth [15]: 87.9%
- growth [16]: 87.7%
- growth [17]: 106%
- growth [18]: 90.9%
- growth [19]: -18% (active)
- growth [20]: 21.7%

Compound: CN1CC(c2ccccc2)C(C(=O)c2ccc(Br)cc2)C12C(=O)Nc1ccccc12 (stereo not drawn)
- growth [1]: 99.2%
- growth [2]: 91.8%
- growth [3]: 94.5%
- growth [4]: 65.9%
- growth [5]: 109%
- growth [6]: 100%
- growth [7]: 63.2%
- growth [8]: 105%
- growth [9]: 102%
- growth [10]: 92.1%
- growth [11]: 97%
- growth [12]: 88.2%
- growth [13]: 98.8%
- growth [14]: 98.9%
- growth [15]: 96.3%
- growth [16]: 93.6%
- growth [17]: 79.7%
- growth [18]: 101%
- growth [19]: 94.2%
- growth [20]: 79.7%

Compound: O=C(Nc1cccc(Cn2c(=O)[nH]c3ccc(Oc4ncccn4)cc3c2=O)c1)c1cccc(Cl)c1
- growth [1]: 71.7%
- growth [2]: 46.3%
- growth [3]: 80.1%
- growth [4]: 39.6%
- growth [5]: 53.3%
- growth [6]: 60%
- growth [7]: 52.4%
- growth [8]: 45.3%
- growth [9]: 47.1%
- growth [10]: 15.4%
- growth [11]: 35.9%
- growth [12]: 35.1%
- growth [13]: 58.4%
- growth [14]: 86.2%
- growth [15]: 30.5%
- growth [16]: 82.5%
- growth [17]: 62.4%
- growth [18]: 67.6%
- growth [19]: 73.7%
- growth [20]: 77.5%

Compound: O=C(Nc1cccc2c1C(=O)c1cccc(NC(=O)c3ccc(C(=O)Nc4cccc5c4C(=O)c4cccc(NC(=O)c6ccccc6)c4C5=O)cc3)c1C2=O)c1ccccc1
- growth [1]: 73.1%
- growth [2]: 86.5%
- growth [3]: 96.6%
- growth [4]: 72.9%
- growth [5]: 121%
- growth [6]: 99.9%
- growth [7]: 108%
- growth [8]: 117%
- growth [9]: 115%
- growth [10]: 75.2%
- growth [11]: 9.04% (active)
- growth [12]: 105%
- growth [13]: 98.1%
- growth [14]: 91.1%
- growth [15]: 98.9%
- growth [16]: 99.4%
- growth [17]: 41.1%
- growth [18]: 106%
- growth [19]: 99.5%
- growth [20]: 101%

Compound: O=S(=O)(Nc1ccc(Br)cc1)c1ccc(-c2cnc(C3CC3)o2)cc1
- growth [1]: 33.6%
- growth [2]: 53%
- growth [3]: 33.8%
- growth [4]: 42.3%
- growth [5]: 64.1%
- growth [6]: 30.8%
- growth [7]: 40.6%
- growth [8]: -6.87% (active)
- growth [9]: 7.7% (active)
- growth [10]: 15.8%
- growth [11]: 12.7%
- growth [12]: 13.9%
- growth [13]: 41.5%
- growth [14]: 51%
- growth [15]: 67.8%
- growth [16]: 35.5%
- growth [17]: 36.1%
- growth [18]: -7.12% (active)
- growth [19]: -8.02% (active)
- growth [20]: -2.19% (active)

Compound: CCOC(=O)c1c(C)nc2c(c1N)C(=O)C(=O)N2CCc1ccc(OC)c(OC)c1
- growth [1]: 75.5%
- growth [2]: 57.6%
- growth [3]: 89.1%
- growth [4]: 57.5%
- growth [5]: 70.8%
- growth [6]: 74%
- growth [7]: 60.2%
- growth [8]: 55.5%
- growth [9]: 75.1%
- growth [10]: 57.3%
- growth [11]: 35.9%
- growth [12]: 42.7%
- growth [13]: 77.9%
- growth [14]: 94.9%
- growth [15]: 54.8%
- growth [16]: 76.6%
- growth [17]: 74%
- growth [18]: 61.5%
- growth [19]: 89%
- growth [20]: 41.9%

Compound: O=C(NCCN1CCOCC1)c1cncnc1Nc1ccc2c(ccn2Cc2ccccn2)c1
- growth [1]: 110%
- growth [2]: 104%
- growth [3]: 93.7%
- growth [4]: 88.5%
- growth [5]: 98.7%
- growth [6]: 107%
- growth [7]: 92.4%
- growth [8]: 101%
- growth [9]: 121%
- growth [10]: 104%
- growth [11]: 111%
- growth [12]: 106%
- growth [13]: 102%
- growth [14]: 100%
- growth [15]: 106%
- growth [16]: 95.4%
- growth [17]: 106%
- growth [18]: 113%
- growth [19]: 103%
- growth [20]: 104%

Compound: CC(C)(C#N)c1cc(C(=O)Nc2cc(Nc3ncccc3-c3ncnc4nc[nH]c34)ccc2F)cc(C(F)(F)F)c1
- growth [1]: 5.07% (active)
- growth [2]: 62.8%
- growth [3]: 55.2%
- growth [4]: 17.5%
- growth [5]: 68.5%
- growth [6]: 44.4%
- growth [7]: 24.3%
- growth [8]: -24.9% (active)
- growth [9]: 57%
- growth [10]: 57.6%
- growth [11]: 52.4%
- growth [12]: 40.6%
- growth [13]: 49.5%
- growth [14]: 32.1%
- growth [15]: 46.6%
- growth [16]: 91.1%
- growth [17]: 8.69% (active)
- growth [18]: 70.1%
- growth [19]: 30.9%
- growth [20]: 52.2%

Compound: CC(=O)O[C@H]1C[C@@]2(C)[C@@H](C[C@@H](O)[C@H]3[C@@]4(C)CC[C@H](N5CCCC5)[C@@H](C)[C@@H]4CC[C@@]32C)/C1=C(\CCC=C(C)C)C(=O)O
- growth [1]: 100%
- growth [2]: 94%
- growth [3]: 98.4%
- growth [4]: 81.2%
- growth [5]: 95.1%
- growth [6]: 102%
- growth [7]: 91.6%
- growth [8]: 104%
- growth [9]: 42.8%
- growth [10]: -57.9% (active)
- growth [11]: 24%
- growth [12]: 88.1%
- growth [13]: 102%
- growth [14]: 102%
- growth [15]: 101%
- growth [16]: 100%
- growth [17]: 105%
- growth [18]: 101%
- growth [20]: 95.1%

Compound: C(=N\Nc1nnc2n1N=C(c1ccccc1)CS2)/c1ccc(OCc2ccccc2)cc1
- growth [1]: 104%
- growth [2]: 101%
- growth [3]: 98.6%
- growth [4]: 79.5%
- growth [5]: 98.2%
- growth [6]: 112%
- growth [7]: 107%
- growth [8]: 108%
- growth [9]: 97.2%
- growth [10]: 92.8%
- growth [11]: 93.4%
- growth [12]: 86.6%
- growth [13]: 102%
- growth [14]: 114%
- growth [15]: 120%
- growth [16]: 109%
- growth [17]: 99.6%
- growth [18]: 113%
- growth [19]: 112%
- growth [20]: 96.6%

Compound: NC(=O)[C@@H]1Cc2ccccc2CN1C(=O)c1ccc2c(c1)Cc1ccccc1-2
- growth [1]: 92.8%
- growth [2]: 83.1%
- growth [3]: 92.4%
- growth [4]: 61.3%
- growth [5]: 93.4%
- growth [6]: 90.5%
- growth [7]: 80.9%
- growth [8]: 89.2%
- growth [9]: 81.9%
- growth [10]: 71.1%
- growth [11]: 92.6%
- growth [12]: 60.1%
- growth [13]: 75.1%
- growth [14]: 98.8%
- growth [15]: 84.9%
- growth [16]: 108%
- growth [17]: 90.2%
- growth [18]: 85.7%
- growth [19]: 93.8%
- growth [20]: 62.8%

Compound: CCOc1ccc(-c2cc(C3(S(=O)(=O)c4ccc(C)cc4)CC=CC3)on2)cc1
- growth [1]: 90.3%
- growth [2]: 68.8%
- growth [3]: 87%
- growth [4]: 81.4%
- growth [5]: 94.1%
- growth [6]: 86.8%
- growth [7]: 83.2%
- growth [8]: 72.1%
- growth [9]: 76.6%
- growth [10]: 76.8%
- growth [11]: 69.1%
- growth [12]: 62.4%
- growth [13]: 90.4%
- growth [14]: 101%
- growth [15]: 74.3%
- growth [16]: 91%
- growth [17]: 88.5%
- growth [18]: 92%
- growth [19]: 96.4%
- growth [20]: 71%

Compound: CN1CCN(Cc2ccc(NC(=O)c3cncc(C#Cc4c(N)ncc5ccccc45)c3)cc2C(F)(F)F)CC1
- growth [1]: -79.2% (active)
- growth [2]: -34.8% (active)
- growth [3]: -97.4% (active)
- growth [4]: -78.8% (active)
- growth [5]: -97.6% (active)
- growth [6]: -91.5% (active)
- growth [7]: -66.2% (active)
- growth [8]: -63.2% (active)
- growth [9]: -7.03% (active)
- growth [10]: -41.3% (active)
- growth [11]: -42.6% (active)
- growth [12]: -38% (active)
- growth [13]: -62.3% (active)
- growth [14]: -22.2% (active)
- growth [15]: -55.1% (active)
- growth [16]: 8.37% (active)
- growth [17]: -62% (active)
- growth [18]: -78.4% (active)
- growth [20]: -24.5% (active)
